Assays:
Details in all cases: concentration: 1 μM, replicates: in singlicate; n = 1
TIE2 = system: T1, TIE2
T1 construct: gene TEK

TLK1 = system: TLK1
TLK2 = system: TLK2
TNIK = system: TNIK
TNK1 = system: TNK1
TNK2 = system: TNK2
TNNI3K = system: TNNI3K
TRKA = system: T2, TRKA
T2 construct: gene NTRK1

TRKB = system: TRKB
TRKC = system: T3, TRKC
T3 construct: gene NTRK3

TRPM6 = system: TRPM6
TSSK1B = system: TSSK1B
TSSK3 = system: TSSK3
TTK = system: TTK
TXK = system: TXK
[1] = system: TYK2(JH1domain-catalytic)
[2] = system: TYK2(JH2domain-pseudokinase)
TYRO3 = system: TYRO3
ULK1 = system: ULK1
ULK2 = system: ULK2
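Further: KINOMEscan kinase panel screen.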

COc1cccc(-n2cnc3c(N)ncnc32)c1 [SKF-97416]
%Inh (TIE2): 0%
%Inh (TLK1): 2%
%Inh (TLK2): 19%
%Inh (TNIK): 15%
%Inh (TNK1): 0%
%Inh (TNK2): 0%
%Inh (TNNI3K): 0%
%Inh (TRKA): 45%
%Inh (TRKB): 48%
%Inh (TRKC): 33%
%Inh (TRPM6): 65%
%Inh (TSSK1B): 0%
%Inh (TSSK3): 21%
%Inh (TTK): 44%
%Inh (TXK): 11%
%Inh [1]: 83%
%Inh [2]: 40%
%Inh (TYRO3): 0%
%Inh (ULK1): 45%
%Inh (ULK2): 39%

Cc1ccc(Oc2ccc(Nc3ncnc4cc[nH]c34)cc2C)cn1
%Inh (TIE2): 13%
%Inh (TLK1): 6%
%Inh (TLK2): 12%
%Inh (TNIK): 0%
%Inh (TNK1): 0%
%Inh (TNK2): 12%
%Inh (TNNI3K): 3%
%Inh (TRKA): 42%
%Inh (TRKB): 14%
%Inh (TRKC): 17%
%Inh (TRPM6): 0%
%Inh (TSSK1B): 5%
%Inh (TSSK3): 0%
%Inh (TTK): 31%
%Inh (TXK): 6%
%Inh [1]: 22%
%Inh [2]: 15%
%Inh (TYRO3): 3%
%Inh (ULK1): 11%
%Inh (ULK2): 0%

CCC(=O)c1c(-c2ccccc2)c2cc(Cl)ccc2c(=O)n1Cc1ccc(C(=O)O)cc1
%Inh (TIE2): 0%
%Inh (TLK1): 0%
%Inh (TLK2): 0%
%Inh (TNIK): 0%
%Inh (TNK1): 0%
%Inh (TNK2): 0%
%Inh (TNNI3K): 0%
%Inh (TRKA): 0%
%Inh (TRKB): 0%
%Inh (TRKC): 0%
%Inh (TRPM6): 0%
%Inh (TSSK1B): 0%
%Inh (TSSK3): 0%
%Inh (TTK): 0%
%Inh (TXK): 0%
%Inh [1]: 0%
%Inh [2]: 0%
%Inh (TYRO3): 0%
%Inh (ULK1): 0%
%Inh (ULK2): 2%

CCCC(=O)Nc1n[nH]c2ncc(-c3cccc4ccccc34)cc12 [SB-642057]
%Inh (TIE2): 0%
%Inh (TLK1): 32%
%Inh (TLK2): 100%
%Inh (TNIK): 0%
%Inh (TNK1): 0%
%Inh (TNK2): 4%
%Inh (TNNI3K): 5%
%Inh (TRKA): 0%
%Inh (TRKB): 0%
%Inh (TRKC): 0%
%Inh (TRPM6): 48%
%Inh (TSSK1B): 36%
%Inh (TSSK3): 0%
%Inh (TTK): 0%
%Inh (TXK): 52%
%Inh [1]: 0%
%Inh [2]: 38%
%Inh (TYRO3): 0%
%Inh (ULK1): 18%
%Inh (ULK2): 1%

O=C(Nc1ccc2c(c1)OCO2)NC1CCN(c2ccnc(NCc3ccc(F)cc3)n2)CC1 [GSK1379859]
%Inh (TIE2): 0%
%Inh (TLK1): 0%
%Inh (TLK2): 0%
%Inh (TNIK): 0%
%Inh (TNK1): 0%
%Inh (TNK2): 7%
%Inh (TNNI3K): 1%
%Inh (TRKA): 0%
%Inh (TRKB): 15%
%Inh (TRKC): 6%
%Inh (TRPM6): 47%
%Inh (TSSK1B): 0%
%Inh (TSSK3): 12%
%Inh (TTK): 0%
%Inh (TXK): 0%
%Inh [1]: 0%
%Inh [2]: 0%
%Inh (TYRO3): 0%
%Inh (ULK1): 12%
%Inh (ULK2): 0%

Cc1nn2c(=O)cc(N3CCOCC3)nc2n1Cc1cccc(Cl)c1Cl [GSK2342769]
%Inh (TIE2): 0%
%Inh (TLK1): 0%
%Inh (TLK2): 0%
%Inh (TNIK): 0%
%Inh (TNK1): 0%
%Inh (TNK2): 16%
%Inh (TNNI3K): 5%
%Inh (TRKA): 0%
%Inh (TRKB): 0%
%Inh (TRKC): 4%
%Inh (TRPM6): 0%
%Inh (TSSK1B): 0%
%Inh (TSSK3): 6%
%Inh (TTK): 0%
%Inh (TXK): 13%
%Inh [1]: 10%
%Inh [2]: 4%
%Inh (TYRO3): 0%
%Inh (ULK1): 17%
%Inh (ULK2): 0%

Fc1cccc(CSc2nnc(-c3ccc4c(c3)CCO4)o2)c1
%Inh (TIE2): 7%
%Inh (TLK1): 0%
%Inh (TLK2): 12%
%Inh (TNIK): 0%
%Inh (TNK1): 0%
%Inh (TNK2): 8%
%Inh (TNNI3K): 6%
%Inh (TRKA): 3%
%Inh (TRKB): 0%
%Inh (TRKC): 28%
%Inh (TRPM6): 0%
%Inh (TSSK1B): 0%
%Inh (TSSK3): 2%
%Inh (TTK): 2%
%Inh (TXK): 0%
%Inh [1]: 4%
%Inh [2]: 12%
%Inh (TYRO3): 0%
%Inh (ULK1): 0%
%Inh (ULK2): 9%

CCC(=O)c1c(-c2ccccc2)c2cc(Cl)ccc2c(=O)n1Cc1cc(S(C)(=O)=O)n(CCC(C)(C)O)n1
%Inh (TIE2): 5%
%Inh (TLK1): 1%
%Inh (TLK2): 0%
%Inh (TNIK): 2%
%Inh (TNK1): 28%
%Inh (TNK2): 0%
%Inh (TNNI3K): 13%
%Inh (TRKA): 0%
%Inh (TRKB): 0%
%Inh (TRKC): 31%
%Inh (TRPM6): 18%
%Inh (TSSK1B): 0%
%Inh (TSSK3): 1%
%Inh (TTK): 4%
%Inh (TXK): 18%
%Inh [1]: 0%
%Inh [2]: 6%
%Inh (TYRO3): 0%
%Inh (ULK1): 0%
%Inh (ULK2): 7%

Cc1nc(N(C)[C@H]2CN(C(=O)CC#N)CC[C@H]2C)c2cc[nH]c2n1
%Inh (TIE2): 3%
%Inh (TLK1): 3%
%Inh (TLK2): 7%
%Inh (TNIK): 0%
%Inh (TNK1): 3%
%Inh (TNK2): 11%
%Inh (TNNI3K): 0%
%Inh (TRKA): 17%
%Inh (TRKB): 0%
%Inh (TRKC): 0%
%Inh (TRPM6): 0%
%Inh (TSSK1B): 0%
%Inh (TSSK3): 0%
%Inh (TTK): 19%
%Inh (TXK): 8%
%Inh [1]: 15%
%Inh [2]: 0%
%Inh (TYRO3): 18%
%Inh (ULK1): 0%
%Inh (ULK2): 8%

CCc1nc(-c2cccc(C)c2)c(-c2ccncc2)s1
%Inh (TIE2): 12%
%Inh (TLK1): 24%
%Inh (TLK2): 0%
%Inh (TNIK): 59%
%Inh (TNK1): 2%
%Inh (TNK2): 0%
%Inh (TNNI3K): 0%
%Inh (TRKA): 11%
%Inh (TRKB): 0%
%Inh (TRKC): 0%
%Inh (TRPM6): 0%
%Inh (TSSK1B): 0%
%Inh (TSSK3): 0%
%Inh (TTK): 0%
%Inh (TXK): 0%
%Inh [1]: 0%
%Inh [2]: 25%
%Inh (TYRO3): 0%
%Inh (ULK1): 0%
%Inh (ULK2): 0%

COC(=O)c1c(-c2ccccc2)c2cc(Br)ccc2c(=O)n1Cc1ccc(S(C)(=O)=O)cc1
%Inh (TIE2): 3%
%Inh (TLK1): 14%
%Inh (TLK2): 0%
%Inh (TNIK): 0%
%Inh (TNK1): 0%
%Inh (TNK2): 1%
%Inh (TNNI3K): 0%
%Inh (TRKA): 0%
%Inh (TRKB): 0%
%Inh (TRKC): 24%
%Inh (TRPM6): 2%
%Inh (TSSK1B): 0%
%Inh (TSSK3): 0%
%Inh (TTK): 31%
%Inh (TXK): 12%
%Inh [1]: 7%
%Inh [2]: 15%
%Inh (TYRO3): 1%
%Inh (ULK1): 0%
%Inh (ULK2): 13%

From article PMC5540273 (PLoS ONE, 2017)
